The source of these data is PubChem BioAssay (EPA / NIEHS).

Molecules are shown by their SMILES. Results filed as inconclusive are left out. Activity calls are given as the source filed them. How the source made its calls: active means hit-call score of the fitted dose curve at least 0.9, where 1 is the maximum; inconclusive means response in the unintended direction; inactive means score below 0.9.

One experiment is described as follows: Tanguay_ZF_120hpf_PE_legacy: (Legacy) Oregon State University Tanguay Lab 120 Hour Post-fertilization zebrafish Assay for Pericardial Edema (AID 2283640).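 On AC50: potency for increased incidence of pericardial edema versus DMSO baseline.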 The essentials: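 Embryos from wild-type 5D adults were staged, then dosed in 0.64% DMSO. They were kept sealed in the dark at 28C until 120 hpf. Pericardial edema was then recorded as present or absent.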
Regarding `CCc1cc(C2=C(C(=O)O)N(c3ccccc3C(F)(F)F)S(=O)(=O)c3ccccc32)cc2c1OCO2`, the outcome was inactive.

Consider `CC(=O)S[C@H](C(=O)N[C@H]1Cc2ccccc2[C@H]2CCC[C@@H](C(=O)O)N2C1=O)C(C)C`, for which the molecule was called inactive.

Consider `O=C1c2c(O)cccc2Cc2cccc(O)c21`, for which the molecule was called inactive.

On to `NC(=Nc1ccccc1)Nc1ccccc1`, for which the molecule was called inactive.

Regarding `COC(=O)CCC(=O)OC`, the outcome was inactive.

As for `CN(C)C(=O)NC1(c2ccccc2)CCN(CCC[C@]2(c3ccc(Cl)c(Cl)c3)CCCN(C(=O)c3ccccc3)C2)CC1`, the result was inactive.

For the molecule `Oc1ccccc1O`, the molecule was classed as inactive.

Take `CCCCC(CC)CO` (centres undefined): the molecule was classed as inactive.

As for `Cc1c(C)c2c(c(C)c1O)CCC(C)(COc1ccc(CC3SC(=O)NC3=O)cc1)O2` (centres undefined), the result was inactive.

For the molecule `CCCC[C@H]1CN(CC2CCOCC2)C(=O)OC12CCN(C1(C)CCN(C(=O)c3c(C)ncnc3C)CC1)CC2`, the result was inactive.

As to `CCCCc1nc2cccnc2n1Cc1ccc(-c2ccccc2-c2nnn[nH]2)cc1`, the result was inactive.

In the case of `Oc1ccc(O)cc1`, the result was inactive.

On to `CCCCCCC(CCCCCCCCCCC(=O)OCC(COC(C)=O)OC(C)=O)OC(C)=O` (centres undefined), for which the call was inactive.

Turning to `O=C(O)CN(CC(=O)O)CC(=O)O`, the molecule was classed as inactive.

With `S=c1[nH]c2ccccc2s1`, the AC50 is 37.6 µM (active).

Consider `CS(=O)(=O)c1ccc([C@@H](C[C@H]2CCC(=O)C2)C(=O)Nc2cnccn2)cc1Cl`, for which the outcome was inactive.

As to `CCc1nc(N)nc(N)c1-c1ccc(Cl)cc1`, the result was inactive.

With `COC(=O)[C@H]1[C@H]2C[C@@H]3c4[nH]c5cc(OC)ccc5c4CCN3C[C@H]2C[C@@H](OC(=O)c2cc(OC)c(OC)c(OC)c2)[C@@H]1OC`, the molecule was called inactive.

Take `CCOCCOCCO`: the molecule was called inactive.

With `CN(C)CCCN(C)CCCN(C)C`, the molecule was called inactive.

For the molecule `O=[Si]=O`, the outcome was inactive.

For the molecule `CCC(C)N(C)C(=O)c1cc2ccccc2c(-c2ccccc2Cl)n1` (centres undefined), the half-maximal activity concentration (AC50) was 6.53 µM (active).

Regarding `O=C(O)c1[nH]n(-c2ccc(S(=O)(=O)O)cc2)c(=O)c1N=Nc1ccc(S(=O)(=O)O)cc1`, the outcome was inactive.

Consider `CN(C)CCCN1c2ccccc2Sc2ccc(Cl)cc21`, for which the molecule was classed as inactive.

For `COC(=O)CCCC(=O)OC`, the outcome was inactive.

On to `CC1(C)C(=O)NC(=O)N1CO`, for which the molecule was called inactive.

On to `Cc1ccc(C(C)(C)C)c(O)c1`, for which the molecule was classed as inactive.

Regarding `CCCCCCCCCCCCCCOS(=O)(=O)O`, the AC50 was 27.7 µM (active).

Regarding `COc1ccc(OC(F)(F)F)cc1CN[C@H]1CCCN[C@H]1c1ccccc1`, the result was inactive.

The nature of another experiment: Tanguay_ZF_120hpf_BRAI_legacy: (Legacy) Oregon State University Tanguay Lab 120 Hour Post-fertilization zebrafish Assay for Brain Malformation (AID 2283641). In a few lines: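 Wild-type 5D larvae, static waterborne exposure to 120 hpf, 28C, 0.64% v/v DMSO. Brightfield scoring of brain defects, binary; dead embryos excluded. Positive ctrl 5uM trimethyltin chloride.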
Take `CCc1cc(C2=C(C(=O)O)N(c3ccccc3C(F)(F)F)S(=O)(=O)c3ccccc32)cc2c1OCO2`: the outcome was inactive.

`NC(=Nc1ccccc1)Nc1ccccc1`: the molecule was classed as inactive.

With `CCCCC(CC)CO` (centres undefined), the result was inactive.

In the case of `Cc1c(C)c2c(c(C)c1O)CCC(C)(COc1ccc(CC3SC(=O)NC3=O)cc1)O2` (centres undefined), the result was inactive.

Turning to `CCCC[C@H]1CN(CC2CCOCC2)C(=O)OC12CCN(C1(C)CCN(C(=O)c3c(C)ncnc3C)CC1)CC2`, the call was inactive.

Turning to `Oc1ccc(O)cc1`, the result was inactive.

On to `CCCCCCC(CCCCCCCCCCC(=O)OCC(COC(C)=O)OC(C)=O)OC(C)=O` (centres undefined), for which the call was inactive.

With `O=C(O)CN(CC(=O)O)CC(=O)O`, the molecule was classed as inactive.

Take `CCc1nc(N)nc(N)c1-c1ccc(Cl)cc1`: the molecule was classed as inactive.

`CCOCCOCCO`: the molecule was classed as inactive.

For `CCC(C)N(C)C(=O)c1cc2ccccc2c(-c2ccccc2Cl)n1` (centres undefined), the outcome was inactive.

For the molecule `O=C(O)c1[nH]n(-c2ccc(S(=O)(=O)O)cc2)c(=O)c1N=Nc1ccc(S(=O)(=O)O)cc1`, the call was inactive.

Consider `CC1(C)C(=O)NC(=O)N1CO`, for which the molecule was classed as inactive.

Consider `Cc1ccc(C(C)(C)C)c(O)c1`, for which the molecule was called inactive.

Consider `COc1ccc(OC(F)(F)F)cc1CN[C@H]1CCCN[C@H]1c1ccccc1`, for which the result was inactive.

The nature of another experiment: Tanguay_ZF_120hpf_SOMI_legacy: (Legacy) Oregon State University Tanguay Lab 120 Hour Post-fertilization zebrafish Assay for Somite Malformation (AID 2283647). In a few lines: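 Read-out: presence or absence of somite malformation in 120 hpf larvae, gain-of-signal relative to DMSO baseline. Embryos lacked chorion (pronase, 4 hpf) and were exposed statically from 6 hpf at 28C; dead larvae not scored.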
For `CC(=O)S[C@H](C(=O)N[C@H]1Cc2ccccc2[C@H]2CCC[C@@H](C(=O)O)N2C1=O)C(C)C`, the call was inactive.

`O=C1c2c(O)cccc2Cc2cccc(O)c21`: the molecule was called inactive.

With `NC(=Nc1ccccc1)Nc1ccccc1`, the molecule was classed as inactive.

Consider `CN(C)C(=O)NC1(c2ccccc2)CCN(CCC[C@]2(c3ccc(Cl)c(Cl)c3)CCCN(C(=O)c3ccccc3)C2)CC1`, for which the call was inactive.

Regarding `Oc1ccccc1O`, the call was inactive.

Turning to `Cc1c(C)c2c(c(C)c1O)CCC(C)(COc1ccc(CC3SC(=O)NC3=O)cc1)O2` (centres undefined), the call was inactive.

As for `CCCC[C@H]1CN(CC2CCOCC2)C(=O)OC12CCN(C1(C)CCN(C(=O)c3c(C)ncnc3C)CC1)CC2`, the call was inactive.

Turning to `CCCCc1nc2cccnc2n1Cc1ccc(-c2ccccc2-c2nnn[nH]2)cc1`, the call was inactive.

For the molecule `Oc1ccc(O)cc1`, the outcome was inactive.

In the case of `CCCCCCC(CCCCCCCCCCC(=O)OCC(COC(C)=O)OC(C)=O)OC(C)=O` (centres undefined), the outcome was inactive.

On to `O=C(O)CN(CC(=O)O)CC(=O)O`, for which the outcome was inactive.

As for `S=c1[nH]c2ccccc2s1`, the AC50 is 44.5 µM (active).

Turning to `CS(=O)(=O)c1ccc([C@@H](C[C@H]2CCC(=O)C2)C(=O)Nc2cnccn2)cc1Cl`, the outcome was inactive.

On to `CCc1nc(N)nc(N)c1-c1ccc(Cl)cc1`, for which the molecule was called inactive.

As to `COC(=O)[C@H]1[C@H]2C[C@@H]3c4[nH]c5cc(OC)ccc5c4CCN3C[C@H]2C[C@@H](OC(=O)c2cc(OC)c(OC)c(OC)c2)[C@@H]1OC`, the result was inactive.

As for `CCOCCOCCO`, the outcome was inactive.

Turning to `CN(C)CCCN(C)CCCN(C)C`, the molecule was classed as inactive.

For `O=[Si]=O`, the outcome was inactive.

Take `CCC(C)N(C)C(=O)c1cc2ccccc2c(-c2ccccc2Cl)n1` (centres undefined): the result was inactive.

On to `O=C(O)c1[nH]n(-c2ccc(S(=O)(=O)O)cc2)c(=O)c1N=Nc1ccc(S(=O)(=O)O)cc1`, for which the call was inactive.

In the case of `CN(C)CCCN1c2ccccc2Sc2ccc(Cl)cc21`, the molecule was classed as inactive.

For the molecule `COC(=O)CCCC(=O)OC`, the call was inactive.

In the case of `CC1(C)C(=O)NC(=O)N1CO`, the molecule was called inactive.

For the molecule `Cc1ccc(C(C)(C)C)c(O)c1`, the outcome was inactive.

Take `CCCCCCCCCCCCCCOS(=O)(=O)O`: the call was inactive.
